HPGD inh: blocks human HPGD enzyme activity. P15428. purified HPGD, NADH fluorescence kinetic, PGE2 substrate. Potency, µM, usual class: inhibitors. 150,000 compounds, 4.3% hits; active = well fitted inhibition curve with a large enough effect, not every such curve was filed as active; inconclusive = small, poorly fitted or top-dose-only effect, or another doubt; inactive = no such curve, though single readings can be large or run the other way
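NADH formation kinetics: reaction with 30 uM PGE2 and 1 mM NAD+ (final), 20 nM enzyme, Tris-HCl pH 8 with Tween 20, after 15 min compound preincubation at room temperature. Fluorescence change, last versus first of five reads.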
ALDH1A1 block: ALDH1A1 (human) enzyme inhibition; P00352; Purified ALDH1A1, NADH fluorescence, propionaldehyde substrate; Potency, µM (titrated, usually from 75.3 µM), actives largely listed as inhibitors; 220,000 compounds, 7.3% hits; active = well fitted inhibition curve with a large enough effect, not every such curve was filed as active; inconclusive = small, poorly fitted or top-dose-only effect, or another doubt; inactive = no such curve, though single readings can be large or run the other way
Tau fibril FP: inhibitors of human tau fibril formation; P10636; Potency, µM (highest dose often 57.7 µM), actives largely listed as inhibitors; AID 1468; 280,000 compounds, 0.39% hits; K18 P301L tau heparin fibrillization, Alexa594 FP, 6 h; also: nearly all actives have a fitted effect of over 55% in size
Target sequence (P10636 561-689 P618L limits assumed): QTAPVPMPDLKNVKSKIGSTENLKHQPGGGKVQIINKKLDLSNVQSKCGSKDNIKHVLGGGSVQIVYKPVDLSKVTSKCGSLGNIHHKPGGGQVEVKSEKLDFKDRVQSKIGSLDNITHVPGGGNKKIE
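FP of Alexa 594-tau after heparin (20 uM) induction. Substrate: human K18 P301L, 15 uM unlabeled, 0.24 uM labeled. Buffer 100 mM sodium acetate pH 7. 6 hr, 37 C.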
NPSR antagonist: antagonists of human neuropeptide S receptor cAMP signaling. Q6W5P4. CHO-NPSR cells, cAMP TR-FRET, antagonist mode. Potency, µM (highest dose often 38.3 µM), usual class: inhibitors. 220,000 compounds, 1% hits; also: nearly all actives have a fitted effect of over 50% in size
Target sequence (Q6W5P4 whole entry, looked up): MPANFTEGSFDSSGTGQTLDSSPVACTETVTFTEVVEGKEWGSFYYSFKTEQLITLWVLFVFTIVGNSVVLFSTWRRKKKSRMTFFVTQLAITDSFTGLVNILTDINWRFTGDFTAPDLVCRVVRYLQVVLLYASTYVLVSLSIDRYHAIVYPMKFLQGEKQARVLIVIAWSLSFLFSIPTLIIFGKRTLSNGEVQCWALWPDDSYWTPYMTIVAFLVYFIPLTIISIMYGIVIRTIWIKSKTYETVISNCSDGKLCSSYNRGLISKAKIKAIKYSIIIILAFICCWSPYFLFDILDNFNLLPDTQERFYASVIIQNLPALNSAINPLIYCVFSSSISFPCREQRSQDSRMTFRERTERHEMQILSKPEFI
Tau ThT inhib: tau fibrillization inhibition (ThT binding) | P10636 | Potency, µM (titrated, usually from 57.4 µM), most hits filed as inhibitors | 270,000 compounds, 2.1% hits | recombinant tau K18 P301L, heparin-induced fibrillization, ThT fluorescence; also: nearly all actives have a fitted effect of over 55% in size
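Fibril formation assay: tau K18 P301L at 15 uM with trace Alexa 594 label, heparin inducer 20 uM, pH 7 sodium acetate buffer, 37 C for 6 hr; endpoint ThT signal.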
Tau fluor counter: counter-screen for tau fibril formation inhibitors; tau K18 P301L (four-repeat tau fragment) Alexa594 fluorescence, heparin fibrillization; Potency, µM (titrated, usually from 57.7 µM); 280,000 compounds, 0.93% hits; AID 1463; also: nearly all actives have a fitted effect of over 55% in size
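Human K18 P301L tau (15 uM unlabeled plus 0.24 uM Alexa 594-labeled, final) in 100 mM sodium acetate pH 7 was mixed with compound and 20 uM heparin and incubated 6 hr at 37 C.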
Hits are given with their value; - = inactive; ? = inconclusive; . = no result shown; [ ] = another dose, or the depositor's remark. Rows were chosen to be rich in hits. Some 9.5% of all compounds tested hit in one or more screens of this group. Unless noted, calls follow the shape of the dose curve; as a rule, active = well fitted curve in the direction sought with a large enough effect; inconclusive = small, poorly fitted or top-dose-only effect, or another doubt; inactive = no such curve, though single readings can be large; an effect the other way counts as inactive or inconclusive.

SMILES	HPGD inh	ALDH1A1 block	Tau fibril FP	NPSR antagonist	Tau ThT inhib	Tau fluor counter
NC(=O)c1ccc(-n2c(CCC(=O)O)ccc2-c2cccs2)cc1	.	3.2µM	-	-	-	-
CCOc1ccc(S(=O)(=O)NC(Cc2cnc[nH]2)C(=O)O)cc1 (stereo unspecified)	.	-	-	-	-	-
C=CCn1c(O)c(N=NC(=O)c2cccnc2)c2cc(Br)ccc21	.	?	-	-	?	-
CC(C)c1ccc(C2NC(=O)c3c(sc4c3CCN(C)C4)N2)cc1 (stereo unspecified)	.	.	-	.	?	-
CCOC(=O)/C=C/C(=O)Nc1ccc(S(=O)(=O)Nc2c(C)cc(C)cc2C)cc1	-	13µM	?	-	-	-
CC(Sc1nc2cc([N+](=O)[O-])ccc2n1-c1ccc(F)cc1)C(=O)NCc1ccc2c(c1)OCO2 (stereo unspecified)	?	1.4µM	-	-	-	-
CCc1nn(CC(=O)N2CCN(c3cccc(C)c3C)CC2)c(=O)c2cc3sccc3n12	.	.	-	.	-	-
CCN(CC)C(=O)C1CCCN(Cc2ccccc2C(F)(F)F)C1 (stereo unspecified)	-	3.5µM	?	-	-	-
O=C(O)c1ccccc1SC1CC(=O)N(C2CCCCC2)C1=O (stereo unspecified)	-	0.63µM	-	-	-	-
Fc1ccccc1C1c2cccn2CCN1C(=S)Nc1ccc(Br)cc1 (stereo unspecified)	.	14.1µM	?	-	-	-
O=C(O)c1cccc(N=Nc2c(S(=O)(=O)O)ccc3c2C(=O)c2ccccc2C3=O)c1O	-	-[13.5 µM]	.	.	.	.
CSc1nnc(C)c(/C=C/NOCc2ccc(Cl)cc2)n1	.	?	-	-	?	?
CCOc1cc(C=C2C(=O)c3ccccc3C2=O)ccc1OCC(=O)Nc1ccc(C)cc1	.	15µM	-	-	-	-
S=C(Nc1ccc2cn[nH]c2c1)Nc1ccc2cn[nH]c2c1	-	?	.	.	.	.
COc1cccc(NC(=S)N2CCN(c3ccc([N+](=O)[O-])cc3)CC2)c1	.	7.9µM	-	-	?	?
Cn1c(=O)c(-c2cccs2)nc2cnc(Oc3ccccc3)nc21	-	?	.	.	.	.
Cc1ccc(Cl)cc1N1CCN(S(=O)(=O)c2cn(C)c(C)n2)CC1	.	.	-	.	-	-
CC(=O)Nc1cccc(NC(=O)CSc2nnnn2-c2ccc3c(c2)OCO3)c1	.	.	-	-	-	?
Cc1nc2cccnc2n1-c1cccc(C(=O)NCCc2ccc(S(N)(=O)=O)cc2)c1	.	.	-	.	-	-
COc1ccc(S(=O)(=O)N2N=C(c3ccc(NS(C)(=O)=O)cc3)CC2c2ccco2)cc1 (stereo unspecified)	.	22.4µM	-	-	-	?
CCc1ccc(C2CC(=O)N(c3ccc(F)cc3)C3=C2C(=O)OC3)cc1 (stereo unspecified)	.	?	-	-	-	-
O=C(Nc1ccc2c(c1)OCCO2)C1CCN(C(=O)c2ccc([N+](=O)[O-])cc2)CC1	.	-	-	-	-	-
Cc1cccc(OCC(=O)NC(Cc2ccccc2)C(=O)O)c1 (stereo unspecified)	-	-	-	-	-	-
Fc1ccc(-c2csc3[n+]2CCS3)cc1	-	-	-	-	-	-
Cc1ccc(CNC(=O)C2CCCN(c3ncnc4onc(-c5ccc(F)cc5)c34)C2)cc1 (stereo unspecified)	.	.	-	.	-	-
SMILES	HPGD inh	ALDH1A1 block	Tau fibril FP	NPSR antagonist	Tau ThT inhib	Tau fluor counter
CC(Oc1ccc(Cl)cc1Cl)C(=O)NN=C1CCN(C)CC1 (stereo unspecified)	-	2.51µM	-	-	-	-
O=C1CN(C(=O)c2ccc(Br)o2)C(c2ccc(F)cc2)c2cc(Cl)ccc2N1 (stereo unspecified)	-	22.4µM	-	-	-	-
COc1ccc(S(=O)(=O)N(Cc2nc(-c3ccccc3)no2)C2CCCCC2)cc1	.	.	-	.	-	?
CCCCN(CC)C(=O)CSc1nc2n[nH]c(C)c2c(=N)n1-c1cccc(Cl)c1	.	.	-	.	-	-
CCOc1ccc(Nc2c3ccccc3nc3ccccc23)cc1	.	.	-	?	20µM	?
COC(=O)c1ccc(NC(=O)CN2C(=O)CNC2=O)cc1	-	17.8µM	-	-	-	-
CC(C)[C@H](NC(=O)c1ccco1)C(=O)OCC(=O)Nc1cccc(F)c1	.	-	-	-	-	-
Cc1cc([N+](=O)[O-])c(C)cc1-c1ccc(/C=N/NC(=O)c2cccnc2)o1	.	-	?	-	7.1µM	?
COc1ccc(/C=C2/C(=O)ON=C2c2ccccc2)cc1OC	10µM	22µM	-	?	-	-
CSc1nsc(/C=C/Nc2ccc(F)cc2)c1C#N	.	?	-	-	?	-
O=C(CCc1ccccc1)NCCC1=CCCCC1	25µM	-	-	-	-	-
CCCn1c(Sc2nc3c(c(=O)[nH]c(=O)n3C)n2CCC)nc2c1c(=O)[nH]c(=O)n2C	14.1µM	-	-	-	-	-
CC(Oc1ccccc1)C(=O)Nc1ccccc1C(=O)OCc1cc(=O)n2nc(C(C)C)sc2n1 (stereo unspecified)	.	.	-	.	-	-
S=C(c1ccc(-c2ccc(Cl)cc2Cl)o1)N1CCCCC1	?	14µM	-	-	?	-
O=C(CC1CS(=O)(=O)CC1CC(=O)Oc1ccccc1F)Oc1ccccc1F (stereo unspecified)	-	7.1µM	-	-	?	-
COc1ccc2cnn(-c3ccccc3)c(=O)c2c1OC	-	-	-	-	-	-
CSc1nc(-c2ccccc2)cc(C)c1C#N	.	?	-	-	-	-
Cc1ccc2[nH]c3c(NCc4ccco4)ncnc3c2c1	?	?	-	-	?	-
O=[N+]([O-])c1ccc(/C=N/n2c(-c3cccnc3)n[nH]c2=S)cc1	.	2.8µM	-	?	-	-
NS(=O)(=O)c1ccc(NN=C2CCN(Cc3ccccc3)CC2)c([N+](=O)[O-])c1	.	-	-	-	25.1µM	-
Cc1cc(Nc2ccccc2)n(-c2cccc(Cl)c2)n1	28µM	?	-	-	-	-
COCC(=O)N/N=C/c1ccc(Sc2nc3ccccc3s2)o1	-	?	-	?	-	-
CC(=C/c1ccccc1)/C=N/n1c(-c2ccco2)n[nH]c1=S	5.01µM	?	-	-	?	-
COC(=O)[C@@]1(Cc2ccc(F)cc2)[C@H]2c3cc(C(=O)N(C)C)n(CCCNc4ccc(C(F)(F)F)cc4Cl)c3C[C@H]2CN1C(=O)c1ccccc1	-	-	-	.	-	-
Cc1ccc(-c2ccc(CCC(=O)O)n2Cc2ccco2)cc1	?	?	-	-	?	-
CC(=O)c1ccc(-n2nnnc2SCC(=O)Nc2sc(C)c(C)c2C#N)cc1	-	17.8µM	-	-	?	-
Cc1ccc(C)c(-n2c(-c3ccc(Br)cc3)csc2=NC(=O)c2ccccc2F)c1	.	.	-	?	-	-
COc1ccccc1NC(c1cccnc1)c1ccc2cccnc2c1O (stereo unspecified)	-	2.51µM	-	-	?	-
CC(=O)c1ccc(C2C=CC(O)C(CO)O2)cc1 (stereo unspecified)	.	?	-[11.6 µM]	.	-[11.5 µM]	-[11.6 µM]
